Screening results (PubChem BioAssay)
AmpC inh no det: Promiscuous and Specific Inhibitors of AmpC Beta-Lactamase (assay without detergent); AmpC nitrocefin hydrolysis, absorbance 480 nm, no detergent; Potency, µM (highest dose often 28.7 µM), inactives show at the top dose activity change, negative = inhibition; hit rate 1.8% among 71,000; further: % of control where 0% means no effect
Target sequence (P00811 whole entry, looked up): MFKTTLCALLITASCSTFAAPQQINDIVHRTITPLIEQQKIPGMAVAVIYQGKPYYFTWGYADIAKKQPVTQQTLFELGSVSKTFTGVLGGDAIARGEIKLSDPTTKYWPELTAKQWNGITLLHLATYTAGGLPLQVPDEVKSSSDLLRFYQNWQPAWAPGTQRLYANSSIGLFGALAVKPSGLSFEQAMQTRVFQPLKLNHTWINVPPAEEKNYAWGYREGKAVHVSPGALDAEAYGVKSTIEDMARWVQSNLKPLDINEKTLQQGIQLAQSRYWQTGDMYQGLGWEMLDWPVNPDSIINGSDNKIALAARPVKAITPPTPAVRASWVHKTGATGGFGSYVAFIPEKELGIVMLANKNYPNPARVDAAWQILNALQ
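AmpC in 20 mM phosphate buffer pH 7.0 was preincubated 15 min at room temperature with compounds. Nitrocefin (800 uM stock) was then added and hydrolysis followed at 480 nm every 20 s for 4 min.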
LT uptake inh: qHTS Assay for Anthrax Lethal Toxin Internalization | AID 912, 2007 | hit rate 0.67% among 70,000 | Potency, µM (highest dose often 40 µM), inactives show at the top dose activity change, negative = inhibition, actives largely listed as inhibitors | Cells, anthrax lethal toxin internalization, FRET ratio (460/530); further: on the % scale 0 is the no-effect control and ±100 the full control effect; nearly all actives have a fitted effect of over 50% in size
AmpC det inh: Promiscuous and Specific Inhibitors of AmpC Beta-Lactamase (assay with detergent). Potency, µM (titrated, usually from 28.7 µM), for inactives: top-dose activity change, negative = inhibition. P00811. purified AmpC, nitrocefin hydrolysis with detergent. hit rate 0.09% among 71,000; active means well fitted curve in the direction sought with a large enough effect; inconclusive means small, poorly fitted or top-dose-only effect; further: on the % scale 0 is the no-effect control and ±100 the full control effect
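E. coli AmpC (5.3 nM) in 20 mM phosphate pH 7.0 with 0.01% Triton X-100, preincubated 15 min RT with compound; nitrocefin (2 uL of 800 uM stock) hydrolysis followed by 480 nm absorbance every 20 s over 4 min.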
SmPrx2 inh: Schistosoma Mansoni Peroxiredoxins (Prx2); S. mansoni Prx2 activity coupled to TGR/GSH (TGR is thioredoxin glutathione reductase), NADPH fluorescence loss, qHTS; Potency, µM; hit rate 0.07% among 65,000; Schistosoma mansoni peroxiredoxin 2 (Prx2)
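Activity is read as the drop in NADPH fluorescence (365/450 nm), recorded every 30 sec for 8 min after H2O2 addition. Prx2 is coupled to TGR-driven NADPH oxidation through glutathione, in phosphate buffer pH 7.4.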
* marks the source's active call; other numbers are inactive results; ? = inconclusive; . = no result shown; ! = repeats disagree; [ ] = another dose, or the depositor's remark. A selection: hits, their analogues and other compounds. The true share with any hit is near 2.6%. Unless noted, the call rests on the fitted dose curve. Potency means the concentration at half of the fitted maximal effect.

SMILES | AmpC inh no det | LT uptake inh | AmpC det inh | SmPrx2 inh
Nc1ccc(N2CCCCC2)cc1N1CCCCC1 | 13% | 0% | 5% | >57
COc1ccc(NC(=O)N2c3ccccc3CC2C)cc1OC (configuration not stated) | 19% | 4% | -6% | >57
O=C(Cn1c(=O)n(Cc2ccco2)c(=O)c2ccccc21)Nc1cccc(Cl)c1 | 2.5µM*[single pt active] | 2.5µM* | 13% | >57
O=c1ccn([C@@H]2O[C@@H](COP(=O)(O)OP(=O)(O)O)[C@H](O)[C@@H]2O)c(=O)[nH]1 | -2% | -12% | -4% | >57
COCCCNC(=O)CN1C(=O)CSc2ncccc21 | -4% | 4% | 5% | >57
O=[N+]([O-])/C=C/c1ccccc1 | -12% | 4µM* | 16% | .
CC(C)[C@H](NC(=O)OC(C)(C)C)c1nnc(S(=O)(=O)Cc2c(F)cccc2Cl)o1 | 1.3µM* | . | 0.79µM* | >57
CCOC(=O)c1cc(-c2ccc(F)cc2)n(CC(=O)Nc2nccs2)c1C | 3.2µM*[single pt active] | 10µM* | 10% | >57
CCc1cccc(NC2c3ccccc3C(=O)N2c2ccc(C)cn2)c1 (configuration not stated) | 43% | ? | 8% | >57
C=C[C@@H]1CN2CC[C@@H]1C[C@H]2[C@H](O)c1ccnc2ccccc12 | -1% | -12% | -2% | >57
CCOC(=O)C1CCCN(c2c(NCCN(C)Cc3ccccc3)c(=O)c2=O)C1 (configuration not stated) | 4µM*[single pt active] | -13% | 13% | >57
COC(=O)c1cc(-c2ccc(Br)cc2)on1 | 4µM*[single pt active] | -16% | 11% | >57
COc1cccc2c1C(=O)c1c(O)c3c(c(O)c1C2=O)C[C@@](O)(C(C)=O)C[C@@H]3O[C@H]1C[C@H](N)[C@H](O)[C@H](C)O1 | 144% | 16µM* | 9% | >57
CCC(Sc1nccn1C)C(=O)Nc1cccc2ccccc12 (configuration not stated) | -3% | -4% | -6% | >57
Nc1nc2n(n1)C(c1cccc(Br)c1)CC(c1ccc(F)cc1)N2 (configuration not stated) | 42% | 6% | 12% | >57
Cc1ccn2cc(C(=O)Nc3ccc4c(c3)OCCO4)nc2c1 | 10% | 7.9µM* | -4% | >57
Cc1ccccc1OCc1nc(-c2ccc(NC(=O)c3ccco3)cc2)no1 | -4% | ? | 1% | >57
CCc1c(C)nc2cc(-c3cc(OC)cc(OC)c3)nn2c1N1CCCC1 | 88% | 13µM* | -1% | >57
CC(C)CC(C(=O)Nc1ccc2c(c1)OCCO2)N1C(=O)c2ccccc2C1=O (configuration not stated) | 22% | -14% | 2% | >57
N#Cc1c(N)oc(-c2ccc3c(c2)OCO3)c1-c1ccc2c(c1)OCO2 | 10µM* | 5% | -2% | >57
COc1ccccc1-n1c(SCC(=O)NC(C)(C)C)nc(O)cc1=O | -4% | ? | -2% | >57
N#Cc1c(N)nc(N2CCCC2)c(C#N)c1-c1ccc(Cl)cc1 | -16% | 1µM* | 4% | >57
COc1ccc2c(c[n+](C)c3c4cc5c(cc4ccc23)OCO5)c1OC | 20% | 25µM* | -3% | >57
CN1CCC(=C2c3ccccc3C=Cc3ccccc32)CC1 | 71% | 7.9µM* | -2% | >57
Cn1c(Sc2ccc(-c3cccnc3)n2C)ccc1-c1cccnc1 | 73%[5.75 µM] | -8%[8 µM] | -3%[5.75 µM] | >57
CC1CCN(CC[C@@H]2CCCN2S(=O)(=O)c2cccc(O)c2)CC1 | -1% | 9% | -1% | >26
Cc1cc(NC(=O)CSc2c3c(nc4ccccc24)CCC3)no1 | 4µM*[single pt active] | ? | 12% | >57
Nc1ccc(-c2ccc(N)c(O)c2)cc1O | 0.79µM* | ? | 12% | .
CCc1ccc(-c2cn(-c3nc(C)cc(C)n3)c(=N)o2)cc1 | 19% | 13µM* | 12% | >57
CN1CCN(C(=O)c2cc3c(s2)-c2ccccc2S(=O)(=O)C3)CC1 | 4µM*[single pt active] | -3% | 11% | >57
